Reference: the supplement of paper PMC12494721
Where a name gives a salt, the structure may show the parent alone.

Key:
Conditions in all cases: 20 µM; incubation time: 27 h, anaerobic, 37 °C;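 for the amine columns active = adjusted P below 0.05 in both replicates with a change the same way and a mean fold change under 0.8 or over 1.25; inactive = the rest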
[1] = test system: Clostridium sporogenes DSM 1664; test: growth (OD595) fold change vs plate DMSO controls (fold change (ratio)); higher = more growth
Outline: (§1)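 The reported measure is growth: the fold change against the median of DMSO controls on the plate. Absorbance at 595 nm from anaerobic 96-well mGAM cultures grown for 27 h at 37 °C was blank-subtracted, corrected for background with 20 µM compound solutions in water, and converted to OD with a calibration factor of 5. Fold changes above 1.5 appear as NA, and values are the mean of 2 biological replicates.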

Escherichia coli IAI1 [2] = test: as above
Outline: as §1

[3] = test system: Klebsiella aerogenes DSM 30053; test: as above
Outline: as §1

[4] = test system: Ruminococcus gnavus DSM 108212; test: as above
Outline: as §1

[5] = test system: Klebsiella aerogenes DSM 30053; test: fold change of Histamine concentration vs plate DMSO controls (fold change (ratio)); higher = more amine produced, active = hit call of the paper (significant change in both replicates, either direction)
Outline: (§2)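 Each value is the fold change relative to DMSO-only wells on the same plate. Four gut bacterial strains were grown anaerobically in mGAM at 37 °C for 27 h in 80 µL wells, starting at OD 0.1 before a 1:1 dilution, with compounds at 20 µM final (sweeteners 50 µM). Whole cultures were extracted with cold acetonitrile/methanol containing 0.1% formic acid, centrifuged, and amines were quantified by LC–triple-quadrupole MS (dynamic MRM) against external calibration curves with within-batch drift correction. Values are means of 2 biological replicates.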

[6] = test system: Clostridium sporogenes DSM 1664; test: fold change of Tryptamine concentration vs plate DMSO controls (fold change (ratio)); higher = more amine produced, active = hit call of the paper (significant change in both replicates, either direction)
Outline: as §2

[7] = test system: Ruminococcus gnavus DSM 108212; test: as above
Outline: as §2

Escherichia coli IAI1 [8] = test: fold change of Putrescine concentration vs plate DMSO controls (fold change (ratio)); higher = more amine produced, active = hit call of the paper (significant change in both replicates, either direction)
Outline: as §2

[9] = test system: Klebsiella aerogenes DSM 30053; test: as above
Outline: as §2

Escherichia coli IAI1 [10] = test: fold change of Cadaverine concentration vs plate DMSO controls (fold change (ratio)); higher = more amine produced, active = hit call of the paper (significant change in both replicates, either direction)
Outline: as §2

[11] = test system: Klebsiella aerogenes DSM 30053; test: as above
Outline: as §2

[12] = test system: Ruminococcus gnavus DSM 108212; test: fold change of 2-Phenylethylamine concentration vs plate DMSO controls (fold change (ratio)); higher = more amine produced, active = hit call of the paper (significant change in both replicates, either direction)
Outline: as §2

| SMILES | growth [1] | growth (Escherichia coli IAI1 [2]) | growth [3] | growth [4] | fold change of Histamine concentration [5] | fold change of Tryptamine concentration [6] | fold change of Tryptamine concentration [7] | fold change of Putrescine concentration (Escherichia coli IAI1 [8]) | fold change of Putrescine concentration [9] | fold change of Cadaverine concentration (Escherichia coli IAI1 [10]) | fold change of Cadaverine concentration [11] | fold change of 2-Phenylethylamine concentration [12] |
| --- | --- | --- | --- | --- | --- | --- | --- | --- | --- | --- | --- | --- |
| CC(C)N(CCC(C(N)=O)(c1ccccc1)c1ccccn1)C(C)C (configuration not stated) [Disopyramide] | 1.08 | 1.04 | 1.01 | 0.817 | 0.927 (inactive) | 0.996 (inactive) | 1 (inactive) | 1.06 (inactive) | 0.996 (inactive) | 1.01 (inactive) | 1 (inactive) | 0.972 (inactive) |
| c1ccc2c(c1)cc1ccc3cccc4ccc2c1c34 [Benzo[a]pyrene] | 0.972 | 1.03 | 1.06 | 1.01 | 0.948 (inactive) | 1.03 (inactive) | 1.01 (inactive) | 0.977 (inactive) | 1.01 (inactive) | 1 (inactive) | 1 (inactive) | 1.04 (inactive) |
| CC(C)(C)c1ccc(CSc2cnn(C(C)(C)C)c(=O)c2Cl)cc1 | 0.838 | 0.995 | 1.01 | 1.13 | 1 (inactive) | 1.02 (inactive) | 0.997 (inactive) | 0.97 (inactive) | 1.01 (inactive) | 1.04 (inactive) | 1 (inactive) | 0.948 (inactive) |
| CC(C)[N+](C)(CCC(C(N)=O)(c1ccccc1)c1ccccc1)C(C)C [Isopropamide iodide] | 1.04 | 1.09 | 0.982 | 1.39 | 1.01 (inactive) | 0.99 (inactive) | 0.909 (inactive) | 1.24 (inactive) | 1.01 (inactive) | 0.936 (inactive) | 0.997 (inactive) | 0.834 (inactive) |
| N#C/N=C1\SCCN1Cc1ccc(Cl)nc1 | 1.01 | 0.969 | 0.996 | 1 | 0.995 (inactive) | 1 (inactive) | 1 (inactive) | 1.04 (inactive) | 0.994 (inactive) | 0.991 (inactive) | 1 (inactive) | 1.03 (inactive) |
| N#Cc1nn(-c2c(Cl)cc(C(F)(F)F)cc2Cl)c(N)c1[S+]([O-])C(F)(F)F (configuration not stated) [Fipronil] | 1.26 | 1.11 | 1.1 | 1.28 | 0.947 (inactive) | 1.05 (inactive) | 1 (inactive) | 1.03 (inactive) | 0.981 (inactive) | 1.01 (inactive) | 1 (inactive) | 1.04 (inactive) |
| COC[C@@H](NC(C)=O)C(=O)NCc1ccccc1 [Lacosamide] | 1.07 | 1.01 | 1.06 | 0.96 | 1.08 (inactive) | 1 (inactive) | 1.04 (inactive) | 1.01 (inactive) | 1.02 (inactive) | 1 (inactive) | 1 (inactive) | 1.07 (inactive) |
| CN(C)C(=O)Oc1ccc[n+](C)c1 [Pyridostigmine iodide] | 1.02 | 0.975 | 1 | 0.901 | 1.05 (inactive) | 0.975 (inactive) | 1.01 (inactive) | 0.993 (inactive) | 0.98 (inactive) | 1.01 (inactive) | 1.03 (inactive) | 1.02 (inactive) |
| OC(Cc1ccccc1Cl)(Cn1nc[nH]c1=S)C1(Cl)CC1 (configuration not stated) | 0.971 | 1.12 | 0.969 | 0.953 | 1.04 (inactive) | 1.02 (inactive) | 0.978 (inactive) | 0.937 (inactive) | 0.96 (inactive) | 0.946 (inactive) | 0.974 (inactive) | 0.951 (inactive) |
| Oc1ccc(Cc2ccc(O)cc2)cc1 [Bisphenol F] | 0.945 | 1.12 | 0.989 | 1.03 | 1.06 (inactive) | 1.11 (inactive) | 1.15 (inactive) | 1.04 (inactive) | 0.986 (inactive) | 1.03 (inactive) | 1.09 (inactive) | 1.48 (inactive) |
| N#CCNC(=O)c1cnccc1C(F)(F)F | 1.08 | 1 | 0.999 | 1.12 | 1.02 (inactive) | 1 (inactive) | 1 (inactive) | 1.01 (inactive) | 1.01 (inactive) | 1.03 (inactive) | 0.997 (inactive) | 0.951 (inactive) |
| COc1cc2c(c(OC)c1OC)-c1ccc(OC)c(=O)cc1[C@@H](NC(C)=O)CC2 [Colchicine] | 0.992 | 1.02 | 0.975 | 1.16 | 1.06 (inactive) | 1.02 (inactive) | 0.889 (inactive) | 1.04 (inactive) | 1.02 (inactive) | 1.04 (inactive) | 0.983 (inactive) | 0.829 (inactive) |
| CCC(C)c1ccccc1OC(=O)NC (configuration not stated) | 1.06 | 0.988 | 1.09 | 1.01 | 0.948 (inactive) | 0.949 (inactive) | 1.01 (inactive) | 1.05 (inactive) | 1.01 (inactive) | 0.972 (inactive) | 1 (inactive) | 1.03 (inactive) |
| C[C@]12CC[C@H]3[C@@H](CCC4=CC(=O)CC[C@@H]43)[C@@H]1CC[C@@H]2O [Nandrolone] | 1.11 | 1.06 | 1.02 | 1.01 | 0.993 (inactive) | 1.01 (inactive) | 1.02 (inactive) | 1.04 (inactive) | 1 (inactive) | 1 (inactive) | 0.999 (inactive) | 1.03 (inactive) |
| CCOC(=O)CC(SP(=S)(OC)OC)C(=O)OCC (configuration not stated) | 0.873 | 1.03 | 1.01 | 0.941 | 0.998 (inactive) | 1.06 (inactive) | 1.02 (inactive) | 1.01 (inactive) | 0.994 (inactive) | 0.997 (inactive) | 0.993 (inactive) | 1 (inactive) |
| CCc1cnc(C2=NC(C)(C(C)C)C(=O)N2)c(C(=O)O)c1 (configuration not stated) | 1 | 1.06 | 0.985 | 1.09 | 1 (inactive) | 0.954 (inactive) | 1.01 (inactive) | 1.03 (inactive) | 1.02 (inactive) | 0.991 (inactive) | 0.993 (inactive) | 0.984 (inactive) |
| Clc1ccc(C(c2ccc(Cl)cc2)C(Cl)(Cl)Cl)cc1 | 0.984 | 0.974 | 0.996 | 1.12 | 1.03 (inactive) | 1.02 (inactive) | 0.962 (inactive) | 1.06 (inactive) | 1.02 (inactive) | 0.957 (inactive) | 1 (inactive) | 0.914 (inactive) |
| COc1cccc(C(=O)NN(C(=O)c2cc(C)cc(C)c2)C(C)(C)C)c1C | 0.988 | 1.01 | 1.01 | 1.17 | 0.994 (inactive) | 0.948 (inactive) | 0.932 (inactive) | 1.03 (inactive) | 0.983 (inactive) | 0.968 (inactive) | 0.986 (inactive) | 0.92 (inactive) |
| C[C@@H]1CN([C@H]2CC[C@](C#N)(c3ccc(F)cc3)CC2)CC[C@]1(C(=O)O)c1ccccc1 [Levocabastine hydrochloride] | 1.17 | 1.09 | 1.02 | 1.07 | 1.03 (inactive) | 1.04 (inactive) | 1 (inactive) | 1.02 (inactive) | 1 (inactive) | 0.916 (inactive) | 0.999 (inactive) | 0.949 (inactive) |
| CC[N+]1(C)CCCC(OC(=O)C(O)(c2ccccc2)c2ccccc2)C1 (configuration not stated) [Pipenzolate bromide] | 0.938 | 0.997 | 0.994 | 1.05 | 0.982 (inactive) | 0.957 (inactive) | 0.956 (inactive) | 1.06 (inactive) | 1 (inactive) | 0.988 (inactive) | 1.01 (inactive) | 0.926 (inactive) |
| CN1C[C@H](CNC(=O)OCc2ccccc2)C[C@@H]2c3cccc4c3c(cn4C)C[C@H]21 [Metergoline] | 1.1 | 1.09 | 1.03 | 1.03 | 0.987 (inactive) | 0.943 (inactive) | 0.94 (inactive) | 1.04 (inactive) | 0.996 (inactive) | 1.08 (inactive) | 1 (inactive) | 0.967 (inactive) |
